PubChem BioAssay (NCATS)
Results filed as inconclusive are left out. Active and inactive are the calls of the source. Calls follow the shape of the dose curve; as a rule, active = well fitted cell-killing curve with a large enough effect; inconclusive = small, poorly fitted or top-dose-only effect, or effect the other way; inactive = no such curve, though single readings can be large or run the other way.

assay: Viability qHTS for spleen associated tyrosine kinase inhibitor (SYKi) drug resistant MV4-11 cells (AID 1963824); settings: SYKi-resistant MV4-11 viability, CellTiter-Glo, 72 h; series mostly up to 45 µM; viability, % of control: at the top concentration; also: nearly all actives have a fitted effect of over 35% in size
Excerpt: Department of Medicine, Hematology/Oncology
University Hospital Frankfurt, Germany.
Trials have shown promising clinical activity of the selective SYK inhibitor entospletinib in patients with high expressing HOXA9/MEIS1 acute leukemias. As the development of resistance mechanisms is a common problem in the use of targeted drugs, we performed a chemical library screen to identify drug sensitivities in SYK inhibitor resistant AML cells. […] Glucocorticoids are potent immunosuppressants which work in part by inhibiting the transcription of cytokine genes.
Described herein is a viability screen to look for activity in the SYK inhibitor drug resistant cell line against four NCATS compound libraries (MIPE 5.0, NPC, NPACT, and Kinase) totaling 11372 compounds. Active hits were reacquired for confirmation and further secondary assay testing.
SEQUENCE No. (e.g., 1, 2, 3, etc.); […] (e.g., Cells, Incubation, Reagent, etc.); VALUE; DESCRIPTION.
1; Media; 2uL; white, solid-bottom Corning assay plate.
2; Compounds; 23nL; Echo acoustic dispenser.
3; Cell; 5uL; 500 cells per well.
4: Incubation; 72hr; 37 C, 5% CO2, 95% humidity.
5; Reagent; 3uL; CellTiter-Glo reagent (Promega).
6; Incubation; 10min; room temperature.
7; Detection; Luminescence; ViewLux plate reader (PerkinElmer).
NOTES (numbers refer to Sequence numbers above
1. Quantitative high-throughput screening (qHTS) of small molecule compounds was conducted on drug resistant SYKi MV4-11 cell line.
2. Twenty-three nanoliter of small molecule compounds were added to each assay plates using the Echo acoustic dispenser (Beckman Coulter).
3. Cells were seeded into the assay plates at a final density of 500 cells in 5uL of media per well using the Multidrop Combi dispenser.
4. Plates were covered with stainless steel gasketed lids and incubated for 72 hours at standard cell culture conditions.
5. Viability was assessed by adding 3uL of CellTiter-Glo detection reagent (Promega).
6. Plates were covered with gasket lids and incubated for 10 minutes at room temperature.
7. Luminescence was measured on a ViewLux plate reader (PerkinElmer).
Potency is read from the fitted curve at half-maximal effect.

SMILES	viability, % of control	Potency
ClCCN1CCCC1	94% (inactive)	–
C[C@@H]1CC[C@@]2(OC1)O[C@H]1C[C@H]3[C@@H]4CC=C5C[C@@H](O[C@@H]6O[C@H](CO)[C@@H](O[C@@H]7O[C@@H](C)[C@H](O)[C@@H](O)[C@H]7O)[C@H](O)[C@H]6O[C@@H]6O[C@@H](C)[C@H](O)[C@@H](O)[C@H]6O)CC[C@]5(C)[C@H]4CC[C@]3(C)[C@H]1[C@@H]2C	–	1.66 µM (active)
Cc1cccc(NC(=O)N[C@H]2CN(C)c3ccccc3C(c3ccccc3)=N2)c1	–	16.4 µM (active)
COC(=O)C1(C)CCC(O)C2(C)c3cc(O)c(C(C)C)cc3C(O)C(OC(C)=O)C12 (stereo not given)	88.6% [at 17.3 µM] (inactive)	–
CCC(C(N)=O)N1CCCC1=O (stereo not given)	104% (inactive)	–
C=CC(C)(O)CC/C=C(\C)C(=O)O[C@H]1[C@H](O)[C@@H](CO)O[C@@H](OC(=O)[C@]23CCC(C)(C)CC2C2=CCC4[C@@]5(C)CC[C@H](O[C@@H]6O[C@H](CO[C@@H]7OC[C@H](O)[C@H](O)[C@H]7O[C@@H]7OC[C@@H](O)[C@H](O)[C@H]7O)[C@@H](O)[C@H](O)[C@H]6O)C(C)(C)C5CC[C@@]4(C)[C@]2(C)CC3)[C@@H]1OC1OC(C)C(O[C@@H]2OC[C@@H](O)[C@H](O[C@@H]3OC[C@@H](O)[C@H](O)[C@H]3O)[C@H]2O)C(O)C1O (stereo not given in full)	77.8% [at 9.25 µM] (inactive)	–
COc1cc2cc(c1Cl)N(C)C(=O)C[C@H](OC(=O)C(C)C)[C@]1(C)O[C@@H]1[C@H](C)[C@@H]1C[C@@](O)(NC(=O)O1)[C@H](OC)/C=C/C=C(\C)C2	2.17% (inactive)	–
COC1C(O)C(C)OC(OC2C(CO)O[C@@H](O[C@@H]3CC4CCC5C(CC[C@]6(C)[C@@H](C7=CC(=O)OC7)CC[C@]56O)[C@@]4(C)[C@H](O)C3)C(O)C2O)C1O (stereo not given in full)	–	0.217 µM (active)
Cc1cc(O)ccc1Cl	92.8% (inactive)	–
CCCCCn1cc(C(=O)Cc2ccccc2OC)c2ccccc21	–	20.6 µM (active)
CC(C)(C)NC[C@H](O)c1ccc(O)cc1Cl	80.3% (inactive)	–
C[C@@H]1O[C@@H](OC2CCC3(C=O)C(CCC4C3CCC3(C)C(C5=CC(=O)OC5)C(O)CC43O)C2)[C@H](O)[C@H](O)[C@H]1O[C@@H]1O[C@H](CO)[C@@H](O)[C@H](O)[C@H]1O (stereo not given in full)	–	1.72 µM (active)
COc1cc(C(=O)O[C@H]2[C@@H]3C=CO[C@@H](O[C@@H]4O[C@H](CO)[C@@H](O)[C@H](O)[C@H]4O)[C@@H]3[C@@]3(CO)O[C@@H]23)ccc1O	75.5% [at 17.3 µM] (inactive)	–
C[C@]12Cc3cn[nH]c3C[C@@H]1CC[C@@H]1[C@@H]2CC[C@@]2(C)[C@H]1CC[C@]2(C)O	–	18.6 µM (active)
COc1ccc(CC2C(=O)NC(C)C(=O)N(C)C3Cc4ccc(cc4)Oc4cc(ccc4OC4OC(CO)C(O)C(O)C4O)CC(C(=O)NC(C)C(=O)NC(CCC(=O)O)C(=O)N2C)N(C)C3=O)cc1 (stereo not given)	–	0.618 µM (active)
CC12Cc3cn[nH]c3C=C1CCC1C2CCC2(C)C1CCC2(C)O (stereo not given)	–	20.6 µM (active)
CC(N)Cc1c[nH]c2ccccc12 (stereo not given)	75.2% (inactive)	–
Nc1ccccc1C(=O)OCC(O)CO (stereo not given)	65.1% (inactive)	–
C[C@]12CCC(=O)C=C1CC[C@@H]1[C@@H]2[C@@H](O)C[C@]2(C)C(=O)CC[C@@H]12	92.4% (inactive)	–
ClCc1cccc(Cl)c1	93.6% (inactive)	–

SMILES	viability, % of control	Potency
COc1c2c(cc3c1OCO3)CCN(C)C2	73.9% (inactive)	–
CSCC[C@@H](NC(=O)[C@@H](Cc1ccccc1)NC(=O)CNC(=O)CNC(=O)[C@@H](N)Cc1ccc(O)cc1)C(=O)O	97.3% (inactive)	–
CCC(=O)OC1(c2ccccc2)CCN(C)CC1	79.3% [at 91.9 µM] (inactive)	–
C=CCN1C[C@H](C)N([C@H](c2ccc(C(=O)N(CC)CC)cc2)c2cccc(OC)c2)C[C@H]1C	93.3% [at 9.25 µM] (inactive)	–
COc1cccc([C@@]2(O)CCCC[C@@H]2CN(C)C)c1	92.5% (inactive)	–
O=S(=O)(F)Cc1ccccc1	86.9% (inactive)	–
O=C(N[C@H]1CN2CCC1CC2)c1cc2cccc(Cl)c2s1	–	20.6 µM (active)
Cc1ccc(-c2nc3ccc(C)cn3c2CC(=O)N(C)C)cc1	97.6% (inactive)	–
O=C(Nc1ccncc1)C(=O)c1cn(Cc2ccc(Cl)cc2)c2ccccc12	–	0.166 µM (active)
CCOC(=O)Nc1ccc(NCc2c(C)cc(C)cc2C)cc1N	–	9.2 µM (active)
CC[C@H](C)[C@H](NC(=O)[C@H]1CCCCN1C)C(=O)N(COC(=O)CC(C)C)[C@H](C[C@@H](OC(C)=O)c1nc(C(=O)N[C@@H](Cc2ccc(O)cc2)C[C@H](C)C(=O)O)cs1)C(C)C	–	0.0004 µM (active)
C/C(=C\c1csc(C)n1)[C@@H]1C[C@@H]2O[C@]2(C)CCC[C@H](C)[C@H](O)[C@@H](C)C(=O)C(C)(C)[C@@H](O)CC(=O)O1	–	0.0047 µM (active)
Cc1c(C(=O)Nc2cccc(C(F)(F)F)c2)cc(-c2ccccc2)n1CCCN1CCOCC1	–	16.6 µM (active)
CC(O)CN1CCN(CC(=O)[O-])CCN(CC(=O)[O-])CCN(CC(=O)[O-])CC1.[Gd+3] (stereo not given)	97.7% (inactive)	–
CC(=O)OC1(c2ccccc2)CCN(CCc2ccccc2)CC1	–	44.1 µM (active)
O=C(CCl)c1ccc(Cl)cc1Cl	82.5% (inactive)	–
CC[n+]1c(-c2ccccc2)c2cc(N)ccc2c2ccc(N)cc21	–	4.22 µM (active)
C[CH2][Hg][S]c1ccccc1C(=O)O	92.1% (inactive)	–
C[N@@+]1(CC2CC2)CC[C@]23c4c5ccc(O)c4O[C@H]2C(=O)CC[C@@]3(O)[C@H]1C5	109% (inactive)	–
CC1OC(C)OC(C)O1 (stereo not given)	78.8% (inactive)	–
